Source: PubChem BioAssay (EPA / NIEHS)
Calls of active or inactive are those of the source. Rule for the calls: active = hit-call score of the fitted dose curve at least 0.9, where 1 is the maximum; inactive = score below 0.9.

Read-out: ABC Transporter (ABCB1), ABCB1 (gene 5243)
Assay: LTEA_HepaRG_ABCB1: Life Technologies and Expression Analysis (LTEA) Assay for ABC Transporter (ABCB1) using HepaRG (AID 2283460)
Details: mRNA level, 48 h; actives raise or lower the signal
Procedure: LTEA_HepaRG is a cell based, multiplexed-readout assay that uses HepaRG, a human liver cell line, with measurements taken at 48 hours after chemical dosing on a 96-well plate.LTEA_HepaRG_ABCB1 is one of 102 assay component(s) measured in the LTEA HepaRG cell culture assay. It is a marker of Steatosis/NR mediated transport.Data from the assay component LTEA_HepaRG_ABCB1 was analyzed into 1 endpoint. This assay endpoint, LTEA_HepaRG_ABCB1, was analyzed with bidirectional fitting relative to DMSO as the negative control and baseline of activity. Using a type of inducible reporter, measures of mRNA induction for gain or loss-of-signal activity can be used to understand regulation of transcription factor activity. To generalize the intended target to other relatable targets, this assay endpoint is annotated to the transporter intended target family, where the subfamily is ABC transporter.
A total of 1060 chemcials from the ToxCast library were tested in eight-point concentration-response experiments. Cell culture and cytotoxicity assays were conducted at Thermo Fisher Scientific's Custom Services facility (Madison, WI). A single lot of human HepaRG cells (Thermo Fisher Scientific, Frederick, MD) was used for the cell culture experiments. 96-well format collagen type I coated plates of human HepaRG cells were prepared using established methods. Briefly, cryopreserved HepaRG cells were thawed, plated at a density of approximately 100,000 cells/well in HepaRG Thaw, Plate, and General Purpose media (HPRG770, Thermo Fisher Scientific), and incubated for 48 hours. 0.5% DMSO was selected as vehicle control to balance the requisite need of DMSO in HepaRG cultures to maintain differentiation (for example, baseline metabolism, proportions of hepatocytes vs. cholangiocytes), while enabling further hepatic receptor pathway activation (for example, PXR and CAR) in response to chemical exposure. 48 hours after plating, the culture medium was replaced with HepaRG Serum-Free Incudtion Media. Cells were exposed to each test chemical in duplicate and maintained in CO2 incubators for another 48 hours. Chemical plates were thawed to room temperature and 200x concentrations of treatment groups were prepared. 8-point conentration-reponse curves were made with the highest exposure at 100 uM, followed by half-log dilutions, all in 0.5% DMSO. Each test plate contained variouse controls, induction positive controls (1mM phenobarbital), cytotoxicity positive controls ([…] aflatoxin B1), vehicle controls (0.5% DMSO), and total lysis controls (0.5% DMSO). Cell morphology images were taken using an Essen IncuCyte FLR automated microscope, with six 96-well plates imaged in about 24 minutes. Images were captured and exported and JPEG files. Spent culture media was transfered to black-well plates for the LDH assay, and remaining media was sorted at -80 C for later use. Cells were treated with RLT buffer and frozen until shipped for gene expression analysis. Total RNA was isolated from the cell suspension in 75 uL of Buffer RLT (Qiagen, Germantown, MD 20874) by Quintiles/Expression Analysis (Durham, NC) using a custom isolation procedure. Total RNA from each plate well was transferred to a preamplification plate. Fluidigm's 96.96 Dynamic ArrayTM (Fluidigm, Amsterdam, the Netherlands) technology was used for gene expression analyses by quantitative reverse transcription polymerase chain reaction (qRT-PCR, performed by Quintiles/Expression Analysis, Durham, NC)89. Standard TaqManTM Assays (Applied Biosystems/ThermoFisher Scientific, Foster City, CA) were used to assess the expression of 93 genes selected based on their selectivity and sensitivity to important hepatic receptors known to be modulated by environmental chemicals; importance in human hepatocyte functionality; and hepatotoxicity. […]

Compound | outcome | AC50
COC(=O)CC(=O)OC | inactive | 
O=C(NS(=O)(=O)/C=C/c1ccccc1)c1ccc(F)cc1Cl |  | 10.8 µM (active)
COc1cccc(-c2ccc(/C=C\CN3CCCCCC3)cc2Cl)c1 | inactive | 
O=P(OC(CCl)CCl)(OC(CCl)CCl)OC(CCl)CCl |  | 78.8 µM (active)
Nc1ccc(Nc2ccccc2)cc1 | inactive | 
COc1ccc2sc(C(=O)Nc3nnn[nH]3)c(OC(C)C)c2c1 | inactive | 
CCCCCCCCO | inactive | 
O=C(CCCCCCCCc1cccnc1)N1CCC(C=C(c2ccccc2)c2ccccc2)CC1 |  | 30.7 µM (active)
O=C1CCC(N2C(=O)c3ccccc3C2=O)C(=O)N1 (stereo not given) | inactive | 
CCOC(=O)COc1ccc2c(c1)CC(NCC(O)c1cccc(Cl)c1)CC2 (stereo not given) | inactive | 
CC[C@H]1OC(=O)[C@H](C)[C@@H](O[C@H]2C[C@@](C)(OC)[C@@H](O)[C@H](C)O2)[C@H](C)[C@@H](O[C@@H]2O[C@H](C)C[C@H](N(C)C)[C@H]2O)[C@](C)(O)C[C@@H](C)C(=O)[C@H](C)[C@@H](O)[C@]1(C)O | inactive | 
CN(C)c1ccc(N=NS(=O)(=O)O)cc1 | inactive | 
Nc1cccc(N)c1 | inactive | 
CCC(C)(C)C(=O)O[C@H]1C[C@@H](C)C=C2C=C[C@H](C)[C@H](CC[C@@H]3C[C@@H](O)CC(=O)O3)[C@H]21 |  | 31.7 µM (active)
O=C1CCCCCN1 | inactive | 
CCCCCCCCCCCCCCCO | inactive | 
CC(C)CCCCCCOC(=O)c1ccc(C(=O)OCCCCCCC(C)C)c(C(=O)OCCCCCCC(C)C)c1 | inactive | 
CNCc1ccc(NC(=O)c2c[nH]c3c2C(=O)CCC3)cc1 | inactive | 
C1N2CN3CN1CN(C2)C3 | inactive | 
CCNc1ccccc1 | inactive | 

Compound | outcome | AC50
Cc1[nH]cnc1C[C@H]1CCc2c(C)c3ccccc3n2C1=O |  | 68.5 µM (active)
CCOc1cccc(-n2cc(C(=O)N3CCN(c4cc(C(=O)O)c5ccccc5c4)CC3)nc2-c2ccc(C)cc2)c1 |  | 78.6 µM (active)
CC(C)CCO | inactive | 
On1ccccc1=S | inactive | 
COc1ccc(/C=C/S(=O)(=O)NC(=O)c2ccc(C)cc2Cl)cc1 | inactive | 
CCOCCOCCOCCO | inactive | 
CC(C)CCCCCCCOC(=O)CCCCC(=O)OCCCCCCCC(C)C | inactive | 
Cn1c(=O)cc(Oc2ccc(F)cc2F)c2cnc(NCC(C)(C)O)nc21 | inactive | 
Cc1ccc(N)cc1O | inactive | 
O=C(O)c1cccc(Oc2ccccc2)c1 | inactive | 
Nc1nc2ncc(CNc3ccc(C(=O)N[C@@H](CCC(=O)O)C(=O)O)cc3)nc2c(=O)[nH]1 | inactive | 
Clc1nc(Cl)c(Cl)c(Cl)c1Cl | inactive | 
CNS(=O)(=O)c1cc(C(=O)N2CCC(CCN3C4CCC3CC(n3c(C)nc5ccccc53)C4)(c3cccc(F)c3)CC2)c(Cl)cc1F (stereo not given) | inactive | 
CC(C)c1cccc(C(C)C)c1N1C(=O)c2ccc(O)cc2C1=O |  | 23.9 µM (active)
Cn1cnc([N+](=O)[O-])c1Sc1ncnc2nc[nH]c12 | inactive | 
CC(C)=CCCC(C)CCO (stereo not given) | inactive | 
O=C(OC[C@H]1O[C@@H](OC(=O)c2cc(O)c(O)c(OC(=O)c3cc(O)c(O)c(O)c3)c2)[C@H](OC(=O)c2cc(O)c(O)c(OC(=O)c3cc(O)c(O)c(O)c3)c2)[C@@H](OC(=O)c2cc(O)c(O)c(OC(=O)c3cc(O)c(O)c(O)c3)c2)[C@@H]1OC(=O)c1cc(O)c(O)c(OC(=O)c2cc(O)c(O)c(O)c2)c1)c1cc(O)c(O)c(OC(=O)c2cc(O)c(O)c(O)c2)c1 | inactive | 
CN(C)c1ccc(Cc2ccc(N(C)C)cc2)cc1 | inactive | 
CCCCC(CC)COC(=O)c1ccc(C(=O)OCC(CC)CCCC)cc1 (stereo not given) | inactive | 
Cc1ccc(C)c(O)c1 | inactive | 
